Assay outcomes as filed in PubChem BioAssay.
Compounds with a hit are over-represented: about 2.4% of the library has one in this group of screens.
D2 PAM-1: positive allosteric modulators of human D2 dopamine receptor; DiscoveRx D2 beta-arrestin cells, luminescence, 90 min; 100% = 57 uM dopamine signal; actives 0.23% (n = 360,000); potentiation, % (test concentration not listed); in the data active means potentiation above about 50%; inconclusive means mostly about 30% to 49%
Target sequence (P14416 whole entry, looked up): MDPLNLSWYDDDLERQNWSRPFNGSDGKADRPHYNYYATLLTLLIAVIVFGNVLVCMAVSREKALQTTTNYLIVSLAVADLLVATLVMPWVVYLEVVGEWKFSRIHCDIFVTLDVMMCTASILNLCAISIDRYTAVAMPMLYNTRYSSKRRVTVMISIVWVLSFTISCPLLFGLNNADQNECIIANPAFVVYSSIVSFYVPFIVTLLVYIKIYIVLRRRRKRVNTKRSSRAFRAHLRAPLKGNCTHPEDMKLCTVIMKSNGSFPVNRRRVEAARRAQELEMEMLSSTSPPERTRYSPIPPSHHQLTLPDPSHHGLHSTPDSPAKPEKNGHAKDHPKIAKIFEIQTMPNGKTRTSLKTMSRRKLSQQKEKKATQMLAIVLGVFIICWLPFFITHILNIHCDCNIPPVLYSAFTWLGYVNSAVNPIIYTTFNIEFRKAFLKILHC
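D2 cells co-treated with compound plus 50 nM dopamine (EC20) for 90 min at 37 deg C to detect potentiation. Beta-arrestin recruitment was read as enzyme-fragment luminescence after 1 h at ambient temperature. Full response was set by 57 uM dopamine.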
D2 ag-1: activates the human D2 dopamine receptor; P14416; HEK293 T-REx D2 cells, calcium flux agonist mode; activation, % at 2 µM; actives 0.53% (n = 340,000); AID 485358;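 active means activation over 3 SD above normal in the single-dose calcium agonist read, cut at about 30% in these data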
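Agonism scored from kinetic calcium signal (1 read/sec, 180 s) following compound pin transfer, after a 10 s baseline. Cells: HEK293 Trex line expressing inducible D2 receptor coupled to calcium, dye-loaded after overnight culture at 30 C.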
D2 antag: antagonists of human D2 dopamine receptor. HEK293 TREx D2 cells, calcium flux, dopamine EC80. actives 2% (n = 340,000). P14416. inhibition, % at 10 µM; in the data active means inhibition above about 30%; inactive means below that, where a call was filed
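Calcium mobilization kinetics were recorded at 1 s intervals in tetracycline-induced HEK293 T-REx D2 cells, first for 180 s after compound addition and then 180 s after EC80 dopamine.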
D2 PAM-2: positive allosteric modulators of human D2 dopamine receptor; P14416; HEK293 T-REx D2, calcium flux, EC20 dopamine potentiation; potentiation, % at 10 µM; actives 0.34% (n = 340,000); AID 485347;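 active means potentiation over 3 SD above the plate norm, cut at about 30% in these data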
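Cells plated with tetracycline inducer and held overnight at 30 C; calcium dye loaded 30–90 min at room temperature; baseline taken, compound added and read 180 s; EC20 dopamine then added and read 180 s.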
D2 ag-2: human D2 receptor agonism in beta-arrestin assay; DiscoveRx PathHunter D2 beta-arrestin, luminescence, 90 min; 100% = 57 uM dopamine signal; activation, % (no concentration beside the values); actives 0.084% (n = 360,000); AID 624465; in the data active means activation above about 40%; inconclusive means between about 15% and that limit
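DiscoveRx PathHunter D2 beta-arrestin cells (2,100/well) attached overnight, then compound-stimulated 90 min at 37 C in HBSS/10 mM HEPES/0.1% Tween-20 buffer; beta-galactosidase complementation read by luminescence after 1 h at ambient temperature. Dopamine 57 uM final (EC100) as control.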
Hits are given with their value; - = inactive; ? = inconclusive; . = no result given.

SMILES	D2 PAM-1	D2 ag-1	D2 antag	D2 PAM-2	D2 ag-2
COc1ccccc1N1CCN(CCCNc2c(C)c(=O)n(C)c(=O)n2C)CC1	-	.	.	.	-
O=C(Nc1ccc(S(=O)(=O)N2CCCCC2)cc1)c1ccc(CN2CCOCC2)cc1	-	.	.	42	-
Cc1nc2ccccc2n2c(O)c(CC(=O)O)cc12	79	-	-	-	-
CC1=C(C)/C(=N/OC(=O)c2cccc([N+](=O)[O-])c2)C=CC1=O	-	-	34	-	?
Cc1ccc(C(=O)O/N=C(\N)c2cccc([N+](=O)[O-])c2)cc1	60	-	-	-	?
Cc1cccc2sc(N(Cc3cccnc3)C(=O)C3CCCCC3)nc12	.	-	.	.	.
COc1ccc(/C=C\C(=O)NC2CC(=O)N(c3ccc(F)cc3)C2)cc1OC (stereo not drawn)	.	-	.	-	.
COc1ccc(NC(=O)Cn2c3ncccc3c(=O)n2-c2ccc(C)c(C)c2)c(OC)c1	.	-	.	-	.
CCCCCCc1cc2cc(C(=O)OCC)c(=O)oc2cc1O	-	-	-	-	-
COc1ccc(NC(=O)C2CC(=O)N(Cc3ccc(C)cc3)C2)cc1S(=O)(=O)N1CCCCC1 (stereo not drawn)	-	-	43	-	-
Cc1ccc(C(=O)OCC(=O)N(C)c2ccccc2)c(C)c1	-	-	-	-	-
OC(CN1CCN(c2ccccn2)CC1)Cn1c2ccccc2c2ccccc21 (stereo not drawn)	-	-	-	-	-
CCOc1cccc(CC(=O)N2CCc3c([nH]c4ccc(OC)cc34)C2c2ccc(F)cc2)c1OCC (stereo not drawn)	.	-	.	-	.
COc1ccc(CCC(=O)OCC(=O)NC(=O)c2ccc(Cl)cc2)cc1	-	.	.	.	-
COc1cccc2c1cc1c(=O)n(CC(=O)N3CCCCC3)nc(C)n12	.	-	.	-	.
CSCCC(NC(=O)OC(C)(C)C)C(=O)Oc1ccc2c(=O)c(-c3ccc4c(c3)OCCO4)coc2c1 (stereo not drawn)	-	-	33	-	-
COc1ccc(NC(=O)COC(=O)CCCOc2ccc(Cl)cc2Cl)cc1	-	-	40	-	-
CCOc1ccc(CC(=O)OCN2C(=O)c3ccccc3C2=O)cc1	-	-	-	30.3	-
O=C(Nc1ccc(Cl)c([N+](=O)[O-])c1)ONC1=NCCCCC1	53.8	.	.	.	?
Cc1cc(C)n(CCNC(=O)c2ccco2)n1	-	-	-	31	-
Cc1cc(C(=O)OCC(=O)NNC(=O)c2cccs2)ccc1[N+](=O)[O-]	-	-	-	-	-
COc1ccccc1C1SCCN1S(=O)(=O)c1ccccc1 (stereo not drawn)	-	.	.	.	-
CCC(CC)C(=O)Nc1nnc(S(=O)(=O)N2CCCCCC2)s1	-	-	32	-	-
COc1ccc(NC(=O)C2CCCO2)cc1Cl (stereo not drawn)	-	-	31	-	-
COc1ccc(NC(=O)c2cn(-c3ccccc3)nc2-c2cc3ccccc3o2)cc1	-	-	-	-	-
SMILES	D2 PAM-1	D2 ag-1	D2 antag	D2 PAM-2	D2 ag-2
O=c1cc(CN2CCCCCC2)nc2sccn12	-	-	-	-	-
NC(=O)C1(C(N)=O)OC1c1ccc(Cl)c(Cl)c1 (stereo not drawn)	-	-	-	-	-
CN(Cc1nc(-c2ccccn2)no1)S(=O)(=O)c1ccccc1	-	-	37	.	-
CC(=O)N(C(C)=O)c1nc2nc(C)cc(C)n2n1	-	-	102	-	-
O=C(COC(=O)c1cccnc1)Nc1cccc2ccccc12	-	-	32.2	-	-
CC(Oc1cccc(Cl)c1)C(=O)Nc1cc(S(=O)(=O)N2CCCCC2)ccc1N1CCOCC1 (stereo not drawn)	-	-	-	-	-
CCCCNc1ccc2c3c(cccc13)C(=O)N(CCCC)C2=O	-	185.4	80.9	-	-
COc1ccc2c(c1)[nH]c1c(=O)n(Cc3ccccn3)cnc12	-	-	-	-	-
COc1cccc(/C=C/C(=O)Nc2ccc3c(c2)OCCO3)c1OC	-	-	69	-	-
COc1cccc(-n2sc3c(c2=S)-c2cc(OC)ccc2NC3(C)C)c1	-	-	-	-	-
COc1ccccc1NC(=O)Cn1c(=O)n(CCC(=O)NCC2CCCO2)c(=O)c2cc(OC)c(OC)cc21 (stereo not drawn)	.	-	.	-	.
Cn1c(SCC(N)=O)nc2c([nH]c3ccccc32)c1=O	.	-	.	-	.
Fc1ccc(CSc2ncnc3c2oc2ccccc23)cc1	-	-	-	-	-
CCOC(=O)c1[nH]c(C)c(CCC(=O)Nc2cccc(C(F)(F)F)c2)c1C	.	-	.	-	.
C/C(=N\Nc1ccc(Cl)c(C(=O)O)c1)c1ccc(N2CCOCC2)cc1	-	-	33	-	-
CN(C)C(CNC(=O)c1cccc(C(F)(F)F)c1)c1ccco1 (stereo not drawn)	-	-	31.3	-	-
CCCN1Cc2cccc(C(=O)Nc3ccc(C(C)=O)cc3)c2C1=O	.	-	.	-	.
Cc1ccc(SCCC(=O)NC(C)C)cc1	-	-	32	-	-
Cc1ccc(S(=O)(=O)N(C)Cc2nc(-c3ccccn3)no2)cc1	-	-	-	-	-
CCN(CC(=O)Nc1c(F)cccc1F)C(=O)Cc1csc(-c2ccccc2)n1	-	-	35	-	-
Cc1c(NC(=O)c2cccnc2Cl)c(=O)n(-c2ccccc2)n1C	-	-	35.9	-	-
C=CCOc1ccc(/C=C/C(=O)OCC(=O)NCC2CCCCC2)cc1	-	-	-	-	-
CN1CCOc2cc(S(=O)(=O)NCc3ccc(S(N)(=O)=O)cc3)ccc21	-	-	-	-	-
CC(C)(C)NC(=O)c1ccc2c(c1)N(CC(=O)NC1CCCC1)C(=O)C(C)(C)O2	-	-	53	-	-
Cc1ccc(OCCCCN2CCC(C)CC2)cc1	-	-	48.9	-	-
O=S(=O)(c1ccc(Cl)cc1)N1CCCC(c2nc(-c3ccc(F)cc3)no2)C1 (stereo not drawn)	-	-	51	-	-
COc1cccc(/C=C/C(=O)Nc2ccc(C(=O)Nc3cccc(S(N)(=O)=O)c3)cc2)c1OC	-	-	77	-	-
CN(C)CCCN1c2ccccc2Sc2ccc(C(F)(F)F)cc21	-	-	95	-	-
N/C(Cc1ccc(Cl)c(Cl)c1)=N\OC(=O)c1cccs1	81	-	-	-	-
O=C(ONC1=NCCCCC1)c1cccc([N+](=O)[O-])c1	54.7	-	-	-	-
